The results in this text go back to PubChem BioAssay (NCATS).

Molecules are shown by their SMILES. Records with an inconclusive call do not appear. Active and inactive are the calls of the source. The call rests on the fitted dose curve; in most records, active means well fitted curve in the direction sought with a large enough effect; inconclusive means small, poorly fitted or top-dose-only effect, or another doubt; inactive means no such curve, though single readings can be large; an effect the other way counts as inactive or inconclusive.

Assay [1] can be described thus: qHTS for Activators of Parkin Expression: LOPAC Validation Assay (NLuc Reporter) (AID 720572). The method in brief: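 Compound effects on Parkin promoter activity were measured as NanoLuc luminescence after 24 h at 37 C. The neuronal reporter line also carried FLuc, which was read first. LOPAC compounds were tested at 7 concentrations, with normalization to DMSO (0%) and positive control (100%).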
(In general: qHTS replaces the single test concentration by a dilution series.)

In assay [2] the target is T1, Hexokinase-4 (Homo sapiens) + Glucokinase regulatory protein (Homo sapiens) (UniProt P35557+Q14397). Description: qHTS assay for inhibitors of recombinant human GCK-GKRP interaction: Diaphorase-coupled assay (AID 743205). The method in brief: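 A kinetic fluorescence read (Ex 525/Em 590 nm, every minute for 30 minutes) tracked resorufin from a G6PDH-diaphorase coupled GCK reaction. It contained 10 nM GST-GCK, 10 nM FLAG-GKRP, 5 mM glucose, 0.4 mM ATP in Hepes pH 7.6. Normalized to with/without-enzyme DMSO controls.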
T1 sequence (P35557 whole entry, looked up): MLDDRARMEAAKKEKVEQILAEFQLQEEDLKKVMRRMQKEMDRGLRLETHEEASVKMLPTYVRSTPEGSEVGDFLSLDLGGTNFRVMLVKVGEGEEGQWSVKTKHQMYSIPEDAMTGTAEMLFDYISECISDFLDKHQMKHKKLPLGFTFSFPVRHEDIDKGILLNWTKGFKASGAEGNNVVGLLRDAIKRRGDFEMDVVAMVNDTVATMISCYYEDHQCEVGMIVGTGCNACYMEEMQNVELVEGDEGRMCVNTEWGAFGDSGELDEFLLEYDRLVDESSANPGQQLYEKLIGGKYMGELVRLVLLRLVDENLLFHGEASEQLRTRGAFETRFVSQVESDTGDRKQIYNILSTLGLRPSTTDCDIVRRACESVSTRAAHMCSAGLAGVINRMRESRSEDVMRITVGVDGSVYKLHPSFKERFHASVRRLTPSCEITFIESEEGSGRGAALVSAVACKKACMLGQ
T1 sequence (Q14397 whole entry, looked up): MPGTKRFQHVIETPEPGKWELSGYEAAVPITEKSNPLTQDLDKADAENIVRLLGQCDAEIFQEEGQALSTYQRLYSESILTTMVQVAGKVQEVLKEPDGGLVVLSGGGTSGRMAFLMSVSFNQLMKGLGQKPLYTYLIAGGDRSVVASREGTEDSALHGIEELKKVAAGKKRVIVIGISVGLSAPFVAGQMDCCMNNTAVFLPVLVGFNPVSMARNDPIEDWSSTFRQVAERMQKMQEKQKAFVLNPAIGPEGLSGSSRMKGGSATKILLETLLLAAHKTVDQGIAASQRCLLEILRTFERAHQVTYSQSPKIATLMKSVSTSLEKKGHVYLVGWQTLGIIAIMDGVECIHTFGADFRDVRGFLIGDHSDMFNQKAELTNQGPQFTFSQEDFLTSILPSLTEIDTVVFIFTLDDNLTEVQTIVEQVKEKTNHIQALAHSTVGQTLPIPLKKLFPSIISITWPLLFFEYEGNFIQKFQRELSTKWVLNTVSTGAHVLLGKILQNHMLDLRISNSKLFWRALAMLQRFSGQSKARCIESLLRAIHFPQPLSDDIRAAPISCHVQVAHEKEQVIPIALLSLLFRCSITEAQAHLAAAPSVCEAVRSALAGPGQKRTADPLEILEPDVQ

Assay [3] has as its target T1, Hexokinase-4 (Homo sapiens) + Glucokinase regulatory protein (Homo sapiens). Description: qHTS assay for inhibitors of recombinant human GCK-GKRP interaction: ADP-Glo assay (AID 743206).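 Further: plate controls were DMSO plus enzyme for no effect and no enzyme for full effect.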 The method in brief: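 Pin-transferred compounds meet a 15 nM GST-GCK/15 nM FLAG-GKRP/2 uM S6P mix (dispense concentrations). ATP is then added to 0.4 mM final with 5 mM glucose, and the reaction runs 60 min at room temperature. ADP is quantified luminescently.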

Assay [4] is described as follows: qHTS Assay for Identifying Gametocytocidal Compounds (AID 743244).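 Further: on the % scale 0 is the no-effect control and ±100 the full control effect; actives lower the fluorescent signal which means gametocytes are killed.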 The note with it: P. falciparum 3D7 stage III-V gametocytes, alamarBlue, 72 h; max response: active compounds read low. The method in brief:
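Compounds are pinned into medium, gametocytes (stage III–V, 3D7, 20,000 cells/well) added, and plates held 72 h at 37 °C in 5% CO2. AlamarBlue follows for 24 h before fluorescence reading.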

Assay [5] can be described thus: NS1 protein of Zika virus - qHTS assay to identify small molecule inhibitors in human HEK 293 cells (AID 1347053).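 Further: series mostly up to about 46 µM; plate controls were infected untreated cells for no effect and uninfected cells for full effect; nearly all actives have a fitted effect of over 55% in size.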 The method in brief:
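TR-FRET signal from two anti-ZIKV NS1 antibodies quantified NS1 in HEK 293 cells 24 h after MR766 infection at MOI = 0.5; compounds were added 1 h before virus. Uninfected cells and infected cells defined the NS1 normalization range.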

Assay [6] concerns the target Tyrosine-protein phosphatase non-receptor type substrate 1 (Homo sapiens) + Leukocyte surface antigen CD47 (Homo sapiens) (UniProt P78324+Q08722). In words: CD47-SIRPalpha protein protein interaction - Alpha assay qHTS validation (AID 1347059).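 Further: bead proximity luminescence from CD47 binding SIRPalpha after compound preincubation with SIRPalpha; on the % scale 0 is the no-effect control and ±100 the full control effect.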 The method in brief:
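AlphaScreen signal between CD47-His (12.5 nM) and biotin-SIRPalpha (25 nM) soluble extracellular domains, bead-captured via Ni-NTA and streptavidin. Compounds, in 7-point titrations, met SIRPalpha 30 min before CD47; PBS pH 7.4 with 0.05% IGEPAL.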

Assay [7] deals with Parathyroid hormone/parathyroid hormone-related peptide receptor (Homo sapiens) (UniProt Q03431). In words: qHTS for PTHR1 Agonists: Optimization Screen against the NCGC LOPAC library (AID 1347079).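 Further: GloSensor cAMP luminescence in HEK-293 GP2 cells expressing human PTHR1 with IBMX; 0% is about no effect.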 The method in brief: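 HEK-293 GP2 cells, PTHR1 + GloSensor cAMP; 3000 cells/well, o/n. Luciferin + IBMX 0.5mM each (stock), 1 hr 37C. Cpd titration, 1 hr 37C. Lum after 15 min RT. Ctrl M-PTH(1-15) top 10uM.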

For assay [8], the target named is N-terminal Xaa-Pro-Lys N-methyltransferase 1 (Homo sapiens) (UniProt Q9BV86). In words: qHTS Assay for Inhibitors of N-terminal methyltransferase 1 (NTMT1): LOPAC validation of the NTMT1 SAHH-coupled ThioGlo3 Assay (AID 1347143).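 Further: SAH from peptide methylation measured as thiol fluorescence via SAHH coupling and ThioGlo3; potency means the concentration at half of the fitted maximal effect; nearly all actives have a fitted effect of over 70% in size.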 The method in brief:
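NTMT1 125nM + cpds (various conc.), 1 min RT; add SAM 100uM/SAHH 10uM/ThioGlo3 15uM (addition mix). SAHH-coupled thiol detection, Ex340/Em450, t0 and 30 min RT; signal normalized to background. LOPAC 1280-cpd pilot.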

Assay [9] relates to Zika virus NS2B-NS3 protease (unlinked). In words: Optimization of GU AMC qHTS for Zika virus inhibitors: Unlinked NS2B-NS3 protease assay (AID 1347151). Further: potency means the concentration at half of the fitted maximal effect; nearly all actives have a fitted effect of over 80% in size. The method in brief:
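Fluorescence gain (340/450 nm) over 15 min at room temperature, ~20% conversion, gave percent inhibition fitted to a 4-parameter Hill equation; enzyme was unlinked NS2B-NS3 (25 nM final), pH 8.0 Tris buffer.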

Assay [10] can be described thus: qHTS to identify inhibitors of the type 1 interferon - major histocompatibility complex class I in skeletal muscle: primary screen against the NCATS LOPAC collection (AID 1347405).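 Further: lytic HiBiT luminescence reporting HLA-B protein level; on the % scale 0 is the no-effect control and ±100 the full control effect.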 The method in brief:
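After 24 h at 37 C with compounds (7-point, 1:4.3 dilutions, 46 uM top final) plus 4 ng/ml IFN-beta, luminescence from lytic HiBiT detection was measured. HLA-B*08:01 in C25cl48 myoblasts carried an endogenous C-terminal HiBiT tag; medium lacked dexamethasone.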

A short description of assay [11]: qHTS for inhibitors of adenylyl cyclases using a fission yeast platform: a pilot screen against the NCATS LOPAC library (AID 1347410).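 Further: plate controls were DMSO vehicle for no effect and DPI positive control for full effect.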 The method in brief: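 GFP from fbp1-GFP reporter, read by Acumen laser cytometry, indicates AC inhibition in fission yeast expressing AC9, GNAS and PDE4D2. Cells grown 18 h in the dark at 30C with compounds, final up to 57 uM.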

The nature of assay [12]: Validation qHTS assay for inhibitors of Activation Induced Cytidine Deaminase (AID): UDG Counterscreen signal (AID 1347427). Further: 0% is about no effect. The method in brief:
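Fluorescence at 560 nm excitation, 665 nm emission reports UDG signal after 250 mM NaOH (2x) addition and 30 min. Enzymes (AID 1 uM, UDG 2 U/mL, at 4/3x) preincubated 10 min with compound, then 4 h with 4x 250 nM DJC20/DJC23 substrate at room temperature.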

Assay [13] has as its target Single-stranded DNA cytosine deaminase (Homo sapiens) (UniProt Q9GZX7). Description: Validation qHTS assay for inhibitors of Activation Induced Cytidine Deaminase (AID): AID signal (AID 1347429). Further: on the % scale 0 is the no-effect control and ±100 the full control effect. The method in brief: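 Compounds (final up to 114 uM) preincubated with AID plus UDG; 250 nM DJC20/DJC23 substrate mix (4x stock) added, 4 hr at room temperature, then NaOH, 30 min. Read 1 fluorescence at 540 nm excitation, 590 nm emission.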

Assay [14] is described as follows: Primary qHTS for inhibitors of La Crosse Virus (LACV) - induced cell death in SH-SY5Y cells (AID 1508616).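 Further: top concentration of the series differs between compounds; 0% = infected DMSO wells and 100% = uninfected DMSO wells; higher means more rescue of cells from virus-induced death.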 The method in brief: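 Rescue of virus-induced death was read as ATPLite luminescence after 6 days at 37C, scaled between DMSO wells with LACV and without virus. Cells were SH-SY5Y, 6000/well, infected at 0.01 MOI after compound addition.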
Assay [15] deals with Calcium and integrin-binding protein 1 (Homo sapiens) (UniProt Q99828). Description: Validation qHTS for Identification of Calcium Integrin Binding protein 1 (CIB1) Competitor (AID 1508618). Further: on the % scale 0 is the no-effect control and ±100 the full control effect. The method in brief:
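Displacement of FITC-alphaIIb peptide (100 nM) from CIB1-GST (1 uM) is monitored by polarization in quantitative HTS format; buffer carries 5 mM CaCl2 and 125 mM NaCl at pH 7.4, incubations are at room temperature.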

Assay [16] in a line: Primary qHTS for small molecule stabilizers of the endoplasmic reticulum resident proteome: Secreted ER Calcium Modulated Protein (SERCaMP) assay (AID 1508630). Further: on the % scale 0 is the no-effect control and ±100 the full control effect. The method in brief:
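The SH-SY5Y reporter protocol was run at 3 concentrations up to 38.3 uM (primary) or 11 concentrations (follow-up): 16 h compound, 100 nM thapsigargin for 4 h, then extracellular luciferase luminescence.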

The target of assay [17] is Rap guanine nucleotide exchange factor 3 (Homo sapiens) (UniProt O95398). Description: Confirmatory qHTS for agonist of cAMP-regulated guanine nucleotide exchange factor 3 (EPAC1) (AID 1645881).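 Further: EPAC1 catalysed release of BODIPY-GDP from Rap1B seen as fluorescence loss; 100% = effect of cAMP agonist control; nearly all actives have a fitted effect of over 75% in size.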
Rap guanine nucleotide exchange factor 3 (Homo sapiens), sequence (O95398 whole entry, looked up): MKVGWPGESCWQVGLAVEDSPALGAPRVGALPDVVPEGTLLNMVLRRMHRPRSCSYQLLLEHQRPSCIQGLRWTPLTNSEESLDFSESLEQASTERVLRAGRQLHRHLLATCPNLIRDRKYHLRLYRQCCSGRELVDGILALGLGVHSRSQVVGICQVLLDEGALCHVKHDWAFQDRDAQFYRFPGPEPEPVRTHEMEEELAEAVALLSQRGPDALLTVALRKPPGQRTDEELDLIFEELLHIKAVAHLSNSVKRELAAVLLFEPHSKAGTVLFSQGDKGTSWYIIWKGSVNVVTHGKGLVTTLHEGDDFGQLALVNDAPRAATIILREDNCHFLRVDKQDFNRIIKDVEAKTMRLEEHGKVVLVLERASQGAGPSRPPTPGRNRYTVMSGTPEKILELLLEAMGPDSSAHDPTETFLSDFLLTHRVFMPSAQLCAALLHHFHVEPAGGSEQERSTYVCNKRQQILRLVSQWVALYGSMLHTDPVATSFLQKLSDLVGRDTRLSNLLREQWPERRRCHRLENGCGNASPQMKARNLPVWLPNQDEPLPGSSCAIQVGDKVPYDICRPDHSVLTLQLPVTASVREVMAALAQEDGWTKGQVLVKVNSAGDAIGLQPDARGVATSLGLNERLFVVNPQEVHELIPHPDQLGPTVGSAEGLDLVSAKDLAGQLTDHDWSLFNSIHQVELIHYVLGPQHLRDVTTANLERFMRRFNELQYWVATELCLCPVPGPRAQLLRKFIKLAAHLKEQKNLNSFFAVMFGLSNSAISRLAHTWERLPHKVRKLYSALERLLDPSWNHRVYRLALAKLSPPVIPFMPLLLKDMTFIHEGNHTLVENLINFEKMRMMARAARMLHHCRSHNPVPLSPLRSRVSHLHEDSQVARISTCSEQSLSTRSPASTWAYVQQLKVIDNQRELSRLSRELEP
Assay [18] deals with Rap guanine nucleotide exchange factor 4 (Homo sapiens) (UniProt Q8WZA2). In words: Confirmatory qHTS for agonist of cAMP-regulated guanine nucleotide exchange factor 4 (EPAC2) (AID 1645884).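 Further: nucleotide exchange releases bodipy-GDP from Rap1 and this lowers its fluorescence; on the % scale 0 is the no-effect control and ±100 the full control effect; nearly all actives have a fitted effect of over 65% in size.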
Rap guanine nucleotide exchange factor 4 (Homo sapiens), sequence (Q8WZA2 whole entry, looked up): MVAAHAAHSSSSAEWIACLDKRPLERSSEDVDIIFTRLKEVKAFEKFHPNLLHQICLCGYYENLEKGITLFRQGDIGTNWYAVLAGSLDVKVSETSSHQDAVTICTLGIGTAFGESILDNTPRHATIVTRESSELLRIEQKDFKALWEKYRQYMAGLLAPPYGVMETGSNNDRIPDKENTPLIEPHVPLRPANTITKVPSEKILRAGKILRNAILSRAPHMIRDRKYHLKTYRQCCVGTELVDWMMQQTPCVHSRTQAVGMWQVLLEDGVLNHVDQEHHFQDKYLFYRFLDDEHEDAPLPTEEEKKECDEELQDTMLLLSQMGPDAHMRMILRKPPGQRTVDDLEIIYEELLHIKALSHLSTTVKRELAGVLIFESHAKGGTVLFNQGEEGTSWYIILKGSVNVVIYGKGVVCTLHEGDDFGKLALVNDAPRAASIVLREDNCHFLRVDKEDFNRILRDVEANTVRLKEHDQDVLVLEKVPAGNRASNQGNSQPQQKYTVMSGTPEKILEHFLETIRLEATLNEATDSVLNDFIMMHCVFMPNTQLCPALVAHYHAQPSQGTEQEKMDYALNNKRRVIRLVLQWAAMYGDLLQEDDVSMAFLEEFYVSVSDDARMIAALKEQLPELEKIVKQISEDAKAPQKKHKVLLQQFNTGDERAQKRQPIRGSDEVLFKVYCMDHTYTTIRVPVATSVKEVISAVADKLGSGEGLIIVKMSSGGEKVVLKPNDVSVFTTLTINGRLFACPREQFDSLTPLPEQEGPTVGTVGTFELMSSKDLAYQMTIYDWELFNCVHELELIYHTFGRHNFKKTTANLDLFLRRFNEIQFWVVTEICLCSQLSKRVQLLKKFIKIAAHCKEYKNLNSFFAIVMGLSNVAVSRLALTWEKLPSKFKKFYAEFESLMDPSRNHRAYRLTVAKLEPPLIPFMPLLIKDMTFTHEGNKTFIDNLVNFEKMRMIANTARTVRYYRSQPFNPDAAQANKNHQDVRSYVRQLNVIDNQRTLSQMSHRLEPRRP
Assay [19] has the same target. Description: Confirmatory qHTS for antagonist of cAMP-regulated guanine nucleotide exchange factor 4 (EPAC2) (AID 1645885). Further: on the % scale 0 is the no-effect control and ±100 the full control effect; nearly all actives have a fitted effect of over 25% in size.
The target in assay [20] is Metallo-beta-lactamase type 2 (Klebsiella pneumoniae) (UniProt C7C422). In words: qHTS to identify inhibitors of the New Delhi Metallo-beta-lactamase (NDM): assay validation screen against the NCATS LOPAC Collection (AID 1794843). The method in brief: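 Enzyme 2 nM final, 50 mM HEPES pH 7.0, 1 uM ZnSO4, 0.01% Tween20; cpds in DMSO, preincub w/ enzyme; + nitrocefin (50 uM stock); A485 at plateau; no-enzyme column as blank.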
Metallo-beta-lactamase type 2 (Klebsiella pneumoniae), sequence (C7C422 whole entry, looked up): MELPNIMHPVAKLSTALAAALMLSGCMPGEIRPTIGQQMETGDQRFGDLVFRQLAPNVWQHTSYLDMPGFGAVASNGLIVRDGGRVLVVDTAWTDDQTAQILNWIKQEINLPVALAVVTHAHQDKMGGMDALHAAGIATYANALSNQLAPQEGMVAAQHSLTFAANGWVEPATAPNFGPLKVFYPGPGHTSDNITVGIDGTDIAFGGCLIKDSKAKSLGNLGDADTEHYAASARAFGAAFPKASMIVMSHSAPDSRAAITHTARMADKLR

Assay [21] concerns the target Glutathione peroxidase 1 (Homo sapiens) (UniProt P07203). In words: Primary qHTS Assay for Inhibitors of Recombinant Selenoprotein Glutathione Peroxidase 1 (GPX1) (AID 1845191). Further: on the % scale 0 is the no-effect control and ±100 the full control effect; nearly all actives have a fitted effect of over 65% in size. The method in brief: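 NADPH consumption tracked by fluorescence at 340/450 nm between t=0 and t=15 min, room temperature. Final mix: 10 nM GPX1, 100 nM glutathione reductase, 1 mM GSH, 0.5 mM NADPH, 0.5 mM cumene hydroperoxide, 0.01% BSA; 30 min compound–enzyme preincubation.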

Assay [22] has as its target Phospholipid hydroperoxide glutathione peroxidase GPX4 (Homo sapiens) (UniProt P36969). Description: Primary qHTS Assay for Inhibitors of Recombinant Selenoprotein Glutathione Peroxidase 4 (GPX4) (AID 1845192). Further: series mostly up to about 50 µM; on the % scale 0 is the no-effect control and ±100 the full control effect; nearly all actives have a fitted effect of over 65% in size. The note with it: outcome: dose series up to 50 µM unless noted. The method in brief:
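NADPH consumption followed by fluorescence at 340/450 nm, t=0 and after 15 min at room temperature. Reaction started with cumene hydroperoxide (0.5 mM final) after 30 min compound–GPX4 preincubation; final 200 nM GPX4, 100 nM GR, 1 mM GSH, 0.5 mM NADPH.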

Single-stranded DNA cytosine deaminase (Homo sapiens), sequence (Q9GZX7 whole entry, looked up): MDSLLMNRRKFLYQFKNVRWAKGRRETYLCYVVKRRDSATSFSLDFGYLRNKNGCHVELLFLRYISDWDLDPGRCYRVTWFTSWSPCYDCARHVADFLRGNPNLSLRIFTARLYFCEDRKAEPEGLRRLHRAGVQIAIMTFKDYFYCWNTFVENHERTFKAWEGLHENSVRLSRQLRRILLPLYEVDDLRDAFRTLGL
Tyrosine-protein phosphatase non-receptor type substrate 1 (Homo sapiens) + Leukocyte surface antigen CD47 (Homo sapiens), sequence (P78324 whole entry, looked up, the tested form may be a part): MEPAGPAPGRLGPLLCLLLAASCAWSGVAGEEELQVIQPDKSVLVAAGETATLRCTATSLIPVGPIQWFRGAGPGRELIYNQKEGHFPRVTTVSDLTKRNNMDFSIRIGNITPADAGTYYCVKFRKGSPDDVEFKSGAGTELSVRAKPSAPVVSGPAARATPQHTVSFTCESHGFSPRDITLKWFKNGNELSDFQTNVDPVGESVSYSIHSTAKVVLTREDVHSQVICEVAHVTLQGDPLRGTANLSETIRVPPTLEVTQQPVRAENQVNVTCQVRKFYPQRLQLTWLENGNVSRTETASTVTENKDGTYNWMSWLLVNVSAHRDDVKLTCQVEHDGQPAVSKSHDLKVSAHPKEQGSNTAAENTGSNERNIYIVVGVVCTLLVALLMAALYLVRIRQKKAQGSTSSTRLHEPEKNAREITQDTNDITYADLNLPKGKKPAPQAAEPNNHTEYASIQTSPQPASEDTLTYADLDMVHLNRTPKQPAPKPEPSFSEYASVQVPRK
Tyrosine-protein phosphatase non-receptor type substrate 1 (Homo sapiens) + Leukocyte surface antigen CD47 (Homo sapiens), sequence (Q08722 whole entry, looked up, the tested form may be a part): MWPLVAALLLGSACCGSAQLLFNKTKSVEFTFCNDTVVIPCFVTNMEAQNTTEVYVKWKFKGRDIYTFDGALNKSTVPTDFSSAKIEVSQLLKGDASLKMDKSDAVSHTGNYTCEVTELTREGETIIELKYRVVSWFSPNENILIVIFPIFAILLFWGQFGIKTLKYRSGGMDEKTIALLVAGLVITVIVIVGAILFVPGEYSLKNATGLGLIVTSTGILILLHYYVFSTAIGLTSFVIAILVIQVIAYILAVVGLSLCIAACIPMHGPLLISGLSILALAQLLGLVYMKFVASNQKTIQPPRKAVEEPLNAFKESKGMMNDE
N-terminal Xaa-Pro-Lys N-methyltransferase 1 (Homo sapiens), sequence (Q9BV86 whole entry, looked up): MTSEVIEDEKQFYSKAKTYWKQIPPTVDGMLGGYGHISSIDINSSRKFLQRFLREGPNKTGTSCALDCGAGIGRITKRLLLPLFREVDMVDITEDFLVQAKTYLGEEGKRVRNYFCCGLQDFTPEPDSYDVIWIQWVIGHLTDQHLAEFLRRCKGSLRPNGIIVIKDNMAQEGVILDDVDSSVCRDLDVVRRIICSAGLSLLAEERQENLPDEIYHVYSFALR
Glutathione peroxidase 1 (Homo sapiens), sequence (P07203 whole entry, looked up): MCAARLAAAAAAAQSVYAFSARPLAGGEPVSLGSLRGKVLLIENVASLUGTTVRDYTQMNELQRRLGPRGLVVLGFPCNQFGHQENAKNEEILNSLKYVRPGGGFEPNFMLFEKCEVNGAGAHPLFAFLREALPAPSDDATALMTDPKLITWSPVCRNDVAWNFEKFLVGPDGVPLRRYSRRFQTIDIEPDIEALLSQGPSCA
Calcium and integrin-binding protein 1 (Homo sapiens), sequence (Q99828 whole entry, looked up): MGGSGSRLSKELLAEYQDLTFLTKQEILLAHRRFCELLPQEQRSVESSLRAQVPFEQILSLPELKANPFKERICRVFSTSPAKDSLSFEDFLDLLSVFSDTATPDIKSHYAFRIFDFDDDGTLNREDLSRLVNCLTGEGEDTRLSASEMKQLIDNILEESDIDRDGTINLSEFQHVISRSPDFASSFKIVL

`N#C/C(=C\c1ccc(O)c(O)c1)C(=O)Nc1ccccc1`: the outcome in assay [1], in [2], in assay [3], in [5], in assay [7] and in assay [11] was inactive. Further, the call in [12], in assay [14], in assay [15], in [17] and in assay [18] was inactive. For the same molecule, the max response in assay [4] is 12.5% (inactive). Besides, the Potency entry in assay [6], in assay [10], in assay [13], in assay [16], in [19] and in assay [20] was “inactive” throughout. The Potency result in assay [21] and in [22] was “inactive” each time. In addition, the figures for the Potency in assay [8] and in assay [9] were 39.8 µM (active) and 3.36 µM (active), respectively.
